Measured values: PubChem BioAssay
Active and inactive are the calls of the source.

Assays:
[1] = biological target: Albumin (Bos taurus) (UniProt P02769); assay: compounds binding labelled BSA control protein – biochemical, small-molecule microarray, Alexa647 label, 635/667 nm fluorescence, artefact control for SMM control protein annotation, profiling panel (AID 1118); conditions: BSA-A647 binding, fluorescence 635 nm, higher = more signal;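 further: score merges 667 nm emission intensity and signal-to-noise per printed compound spot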
Chain of Albumin (Bos taurus) (P02769 whole entry, looked up): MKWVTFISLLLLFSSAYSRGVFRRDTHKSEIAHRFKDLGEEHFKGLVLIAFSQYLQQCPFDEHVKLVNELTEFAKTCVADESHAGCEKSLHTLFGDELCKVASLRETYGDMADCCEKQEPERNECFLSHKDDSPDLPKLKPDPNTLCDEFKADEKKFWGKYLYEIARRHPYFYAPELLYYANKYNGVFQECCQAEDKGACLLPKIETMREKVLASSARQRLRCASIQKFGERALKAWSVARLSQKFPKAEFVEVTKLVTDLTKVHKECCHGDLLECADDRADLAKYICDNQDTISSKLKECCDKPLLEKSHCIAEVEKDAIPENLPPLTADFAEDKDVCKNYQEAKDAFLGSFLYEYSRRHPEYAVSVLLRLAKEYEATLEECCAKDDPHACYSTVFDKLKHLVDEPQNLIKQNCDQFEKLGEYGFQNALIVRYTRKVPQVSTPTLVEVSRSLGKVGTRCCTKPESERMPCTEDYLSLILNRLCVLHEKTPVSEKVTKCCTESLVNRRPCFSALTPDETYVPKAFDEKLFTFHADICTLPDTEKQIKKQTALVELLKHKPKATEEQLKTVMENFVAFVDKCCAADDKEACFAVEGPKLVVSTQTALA

[2] = probe aXIP binding to arrayed compounds – biochemical, NeuroSMM set, 635/667 nm fluorescence, primary screen (AID 1119); conditions: small-molecule microarray, higher = more signal, called active from +8 up or from −8 down;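 further: probe is the protein aXip251-270 applied at 1 µg/mL to compound-printed slides; binding of probe to printed compounds measured as 667 nm fluorescence plus signal to noise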
[3] = probe aNOTCH3 binding on compound microarray – biochemical, small-molecule microarray, 635/667 nm fluorescence, primary screen (AID 1120); conditions: higher = more signal;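 further: probe is a biotin-tagged antibody raised against NOTCH3 rather than NOTCH3 protein; score merges spot fluorescence near 667 nm with spot signal to noise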
[4] = probe aNOTCH2 binding on compound microarray – biochemical, small-molecule microarray, 635/667 nm fluorescence, primary screen (AID 1121); conditions: higher = more signal;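 further: score merges feature fluorescence read at 667 nm with its signal to noise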
[5] = biological target: Carbonic anhydrase 2 (Homo sapiens) (UniProt P00918); assay: compounds binding carbonic anhydrase 2 – biochemical, small-molecule microarray, Alexa647-labelled CAII, profiling panel (AID 1122); conditions: CAII-A647 binding fluorescence, higher = more signal
[6] = COS7 lysate on small-molecule microarray, probe aHis, 635 nm (AID 1123); conditions: COS7 cell lysate, fluorescence, higher = more signal;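 further: z-score combines 667nm fluorescence intensity with signal-to-noise per printed compound spot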
[7] = probe aLAP1 signal on lysate-treated microarray – cell lysate, small-molecule microarray, COS7 lysate, primary screen (AID 1124); conditions: probe aLAP1, fluorescence, higher = more signal;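 further: lysate comes from COS7 cells expressing LAP1 and is applied at 0.3 µg/mL; score merges spot fluorescence near 667 nm with signal-to-noise over triplicate slides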
[8] = system: Sam68 (KHDRBS1); assay: compounds binding KHDRBS1 protein – biochemical, small-molecule microarray, 635 nm fluorescence, primary screen (AID 1125); conditions: higher = more signal;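 further: score merges 667 nm channel intensity with signal to noise over triplicate slides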
[9] = system: Chordin-like protein 2 (CHRDL2); assay: compounds binding chordin-like 2 – biochemical, small-molecule microarray, 635 nm fluorescence, primary screen (AID 1126); conditions: fluorescence 635 nm, higher = more signal;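 further: printed compound slides probed with Chrdl2 protein at 4 µg/mL for 1 h at 4 C; score merges 667 nm emission intensity with signal to noise over three replicate slides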
[10] = biological target: Concanavalin-A (Canavalia ensiformis) (UniProt P02866); assay: compounds binding concanavalin A lectin – biochemical, small-molecule microarray, Alexa647 label, 635 nm, artefact control for SMM control protein annotation, primary screen (AID 1127); conditions: ConA-A647 binding fluorescence, higher = more signal;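 further: z combines 667 nm emission intensity with signal-to-noise across three replicate slides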
Chain of Concanavalin-A (Canavalia ensiformis) (P02866 whole entry, looked up): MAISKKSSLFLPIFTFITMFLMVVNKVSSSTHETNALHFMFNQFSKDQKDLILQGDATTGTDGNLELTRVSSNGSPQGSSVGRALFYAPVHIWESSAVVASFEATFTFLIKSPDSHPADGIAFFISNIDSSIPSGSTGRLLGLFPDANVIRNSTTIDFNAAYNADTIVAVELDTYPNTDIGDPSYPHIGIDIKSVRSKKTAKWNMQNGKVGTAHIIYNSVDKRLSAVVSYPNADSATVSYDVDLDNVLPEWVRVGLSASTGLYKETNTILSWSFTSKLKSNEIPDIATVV

[11] = compounds binding Alexa647 anti-His antibody – biochemical, small-molecule microarray, 635 nm fluorescence, artefact control for SMM control protein annotation, primary screen (AID 1128); conditions: higher = more signal;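 further: score merges feature fluorescence with signal-to-noise for each printed compound spot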
[12] = system: Human papillomavirus type 1a E7 protein (residues 1-88); assay: HPV1a E7 small-molecule binders, primary screen, biochemical, small-molecule microarray, residues 1-88, 635 nm (AID 1129); conditions: small-molecule microarray binding, fluorescence 635 nm; higher = more signal
[13] = biological target: Focal adhesion kinase 1 (Homo sapiens) (UniProt Q05397); assay: PTK2 protein binding on printed compound slides – biochemical, small-molecule microarray, 635/667 nm fluorescence, BSA, DTT, primary screen (AID 1130); conditions: 635 nm fluorescence, higher = more signal;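 further: composite of spot emission at 667 nm and signal to noise over triplicate slides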
Chain of Focal adhesion kinase 1 (Homo sapiens) (Q05397 whole entry, looked up): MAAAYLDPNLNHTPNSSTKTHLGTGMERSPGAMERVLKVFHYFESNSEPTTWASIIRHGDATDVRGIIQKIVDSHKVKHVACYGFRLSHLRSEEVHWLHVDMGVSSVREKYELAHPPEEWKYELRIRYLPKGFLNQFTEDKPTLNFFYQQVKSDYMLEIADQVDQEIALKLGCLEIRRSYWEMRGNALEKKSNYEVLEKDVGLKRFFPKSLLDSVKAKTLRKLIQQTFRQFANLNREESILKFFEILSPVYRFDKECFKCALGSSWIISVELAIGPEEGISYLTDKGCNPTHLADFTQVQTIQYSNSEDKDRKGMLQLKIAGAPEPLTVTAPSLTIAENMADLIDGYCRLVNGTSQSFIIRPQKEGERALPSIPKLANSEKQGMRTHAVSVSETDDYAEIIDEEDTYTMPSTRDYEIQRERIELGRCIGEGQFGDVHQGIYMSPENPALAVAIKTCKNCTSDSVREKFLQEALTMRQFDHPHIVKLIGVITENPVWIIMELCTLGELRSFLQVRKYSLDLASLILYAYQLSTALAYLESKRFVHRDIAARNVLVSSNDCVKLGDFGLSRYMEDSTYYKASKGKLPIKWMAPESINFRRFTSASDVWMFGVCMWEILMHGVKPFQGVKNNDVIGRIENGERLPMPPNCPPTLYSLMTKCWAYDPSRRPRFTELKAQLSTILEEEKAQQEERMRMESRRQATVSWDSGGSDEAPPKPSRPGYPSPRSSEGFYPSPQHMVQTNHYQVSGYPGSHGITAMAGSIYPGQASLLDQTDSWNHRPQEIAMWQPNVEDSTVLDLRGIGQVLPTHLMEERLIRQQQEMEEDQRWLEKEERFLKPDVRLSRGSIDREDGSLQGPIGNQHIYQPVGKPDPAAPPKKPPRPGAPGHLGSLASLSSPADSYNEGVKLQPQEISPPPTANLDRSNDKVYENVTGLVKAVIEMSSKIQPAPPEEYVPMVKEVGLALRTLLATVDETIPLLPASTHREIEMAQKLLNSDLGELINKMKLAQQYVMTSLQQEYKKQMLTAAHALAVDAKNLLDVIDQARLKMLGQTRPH

[14] = system: Fibrinogen (Alexa647-labelled); assay: Alexa647-fibrinogen binding to printed small molecules – biochemical, small-molecule microarray, 635/667 nm fluorescence, artefact control for SMM control-protein annotation, profiling panel (AID 1131); conditions: fibrinogen-A647 binding fluorescence, higher = more signal;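 further: z-score merges 667 nm fluorescence with per-spot signal-to-noise over triplicate slides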
[15] = biological target: Follistatin (Homo sapiens) (UniProt P19883); assay: FST protein binding to printed compounds – biochemical, small-molecule microarray, 635/667 nm fluorescence, primary screen (AID 1132); conditions: 635 nm fluorescence, higher = more signal
Chain of Follistatin (Homo sapiens) (P19883 whole entry, looked up): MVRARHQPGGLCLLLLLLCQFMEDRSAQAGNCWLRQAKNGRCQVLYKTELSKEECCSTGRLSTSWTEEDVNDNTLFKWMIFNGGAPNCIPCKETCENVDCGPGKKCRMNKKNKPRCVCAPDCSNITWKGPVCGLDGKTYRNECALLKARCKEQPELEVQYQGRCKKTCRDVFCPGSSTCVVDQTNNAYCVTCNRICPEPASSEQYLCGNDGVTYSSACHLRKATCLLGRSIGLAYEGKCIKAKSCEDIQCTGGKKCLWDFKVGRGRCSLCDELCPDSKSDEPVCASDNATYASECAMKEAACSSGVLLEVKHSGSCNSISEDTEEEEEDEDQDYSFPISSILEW

[16] = biological target: Fibroblast growth factor 2 (Homo sapiens) (UniProt P09038); assay: basic fibroblast growth factor binding to printed compounds – biochemical, small-molecule microarray, 635/667 nm fluorescence, primary screen (AID 1133); conditions: FGF2, fluorescence 635/667, higher = more signal
Chain of Fibroblast growth factor 2 (Homo sapiens) (P09038 whole entry, looked up): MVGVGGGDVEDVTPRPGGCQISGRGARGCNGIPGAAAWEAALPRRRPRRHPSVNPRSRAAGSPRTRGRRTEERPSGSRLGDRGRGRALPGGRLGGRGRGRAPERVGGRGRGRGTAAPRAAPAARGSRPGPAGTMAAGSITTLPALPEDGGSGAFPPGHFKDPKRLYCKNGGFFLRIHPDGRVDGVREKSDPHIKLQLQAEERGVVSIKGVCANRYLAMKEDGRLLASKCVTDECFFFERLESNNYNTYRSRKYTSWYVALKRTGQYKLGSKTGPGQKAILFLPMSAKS

[17] = JC-1 mitochondrial potential readout, lung cancer cells – cell-based, A549, JC-1 fluorescence, basal, 24 h, 100 nL, profiling panel (AID 1138); conditions: higher = more signal;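 further: A549 lung adenocarcinoma cells under basal conditions with no added stimulus; test concentration not given here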
[18] = system: Lefty1; assay: Lefty1 protein binding to printed compounds – biochemical, small-molecule microarray, 635/667 nm fluorescence, primary screen (AID 1139); conditions: fluorescence 635/667, higher = more signal
[19] = system: wheat germ agglutinin (Triticum aestivum), Alexa647-labelled; assay: Alexa647-WGA lectin binding to printed small molecules – biochemical, small-molecule microarray, 635/667 nm fluorescence, artefact control for SMM control-protein annotation, profiling panel (AID 1140); conditions: WGA-A647 binding, 635 nm fluorescence, higher = more signal;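 further: score merges 667 nm feature emission with signal to noise over triplicate slides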
[20] = biological target: Luciferin 4-monooxygenase (Photinus pyralis) (UniProt P08659); assay: inhibition of purified Photinus pyralis luciferase – biochemical, luminescence, purified enzyme, 2006 set, primary screen (AID 1141); conditions: purified firefly luciferase, SteadyGlo luminescence, 30 min; higher = more signal, called active from +8 up or from −8 down;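 further: cell-free assay with purified firefly luciferase at 100 ng per well in PBS; test concentration not given here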
Chain of Luciferin 4-monooxygenase (Photinus pyralis) (P08659 whole entry, looked up): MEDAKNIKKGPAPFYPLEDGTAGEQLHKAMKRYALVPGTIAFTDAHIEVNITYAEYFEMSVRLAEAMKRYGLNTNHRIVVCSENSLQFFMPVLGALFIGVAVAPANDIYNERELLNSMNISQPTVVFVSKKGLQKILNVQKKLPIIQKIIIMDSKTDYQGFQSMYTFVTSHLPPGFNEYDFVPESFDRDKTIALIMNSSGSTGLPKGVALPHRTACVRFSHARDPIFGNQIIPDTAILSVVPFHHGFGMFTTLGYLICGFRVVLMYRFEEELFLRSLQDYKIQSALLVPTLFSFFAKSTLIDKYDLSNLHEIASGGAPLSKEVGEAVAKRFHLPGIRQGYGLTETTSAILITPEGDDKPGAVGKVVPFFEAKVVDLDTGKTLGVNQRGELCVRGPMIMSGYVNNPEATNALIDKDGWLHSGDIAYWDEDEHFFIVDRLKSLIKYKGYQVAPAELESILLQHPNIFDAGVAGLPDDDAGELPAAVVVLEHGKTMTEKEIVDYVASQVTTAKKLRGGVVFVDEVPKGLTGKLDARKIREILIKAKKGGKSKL

Structure (SMILES) | composite z-score [1] | composite Z-score [2] | composite z-score [3] | composite z-score [4] | composite z-score [5] | composite z-score [6] | composite z-score [7] | composite z-score [8] | composite z-score [9] | composite z-score [10] | composite z-score [11] | composite z-score [12] | composite z-score [13] | composite z-score [14] | composite z-score [15] | composite z-score [16] | z-score [17] | composite z-score [18] | composite z-score [19] | z-score [20]
CCCCN1CC=CC23O[C@@H]4/C=C\CCCOC(=O)C4[C@H]2C(=O)N(CCCCCO)[C@@H]3C1=O (stereo not given in full) | -1.09 | 0.414 (inactive) | -0.326 | -0.192 | 0.754 | -0.494 | 0.85 | -1.12 | -0.722 | -1.22 | 0.688 | -1.02 | 1.31 | -0.918 | -0.803 | -0.573 | 0.897 | -1.12 | -0.595 | 0.686 (inactive)
COCCOC(=O)N1C(=O)[C@@]2(c3cc(C#CC4(O)CCCCCC4)ccc31)[C@H](c1ccccc1OCCO)N1[C@H](c3ccccc3)[C@H](c3ccccc3)OC(=O)[C@H]1[C@@H]2C(=O)N1CCc2cc(OC)c(OC)cc2C1 | 0.223 | 0.758 (inactive) | 0.0039 | -0.0817 | 0.527 | 1.89 | 0.612 | 1.29 | -0.225 | 1.13 | 2.27 | 1.23 | 0.669 | 0.895 | 0.653 | 0.461 | -0.932 | 0.8 | 0.632 | -0.022 (inactive)
CCCC[C@H]1C[C@@H]1[C@@H]1N(P(=O)(c2ccccc2)c2ccccc2)C[C@@](O)(c2ccccc2)CC12CC2 | 0.951 | 0.863 (inactive) | 0.169 | 0.0525 | 0.374 | 2.28 | 0.473 | 0.944 | -1.95 | 0.499 | 0.127 | 0.973 | 0.663 | 0.955 | 0.208 | 0.0514 | -1.57 | -1.06 | 0.727 | 2.35 (inactive)
COc1cc(CO)cc(I)c1O[C@H]1C=C(C(=O)NCCO)C[C@@H](NC[C@@H]2CCCO2)[C@@H]1O | 0.0917 | -0.791 (inactive) | 0.105 | -0.14 | -0.0877 | -0.0856 | 0.696 | 1.16 | 0.0292 | 0.0446 | 0.296 | 0.63 | 0.106 | 0.346 | 0.323 | 0.599 | 0.452 | 0.831 | 0.483 | 0.758 (inactive)
CS(=O)(=O)CCOC(=O)C1=CC(CCCO)=CC(C2CC2)N(Cc2cc3c(cc2Br)OCO3)C=C1C(=O)OCCS(C)(=O)=O (stereo not given) | 0.741 | -0.289 (inactive) | -0.0573 | -0.0322 | 0.774 | 0.88 | 0.495 | 0.531 | 0.45 | 0.544 | 1.97 | 0.419 | -0.0438 | 1.01 | 1.18 | 0.198 | 1.29 | 0.477 | 1.15 | -0.395 (inactive)
